Test [1] can be described thus: small molecules captured by biotinylated probe aFSTL3 – biochemical, small-molecule microarray, fluorescence 635/667, stem cell growth factor project, primary screen (AID 1064).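 Note: measures binding of the biotinylated anti-FSTL3 antibody to printed compounds.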 The settings on record: higher = more signal.
Test [2] can be described thus: binders from COS7 lysate, DM2A8 probe, primary screen, torsin A project, cell lysate, small-molecule microarray, fluorescence 635/667 (AID 1065). The settings on record: higher = more signal, COS7 lysate expressing mutant human TOR1A.
A short description of test [3]: small molecules captured by biotinylated probe aFGF2 – biochemical, small-molecule microarray, fluorescence 635/667, stem cell growth factor project, primary screen (AID 1067).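 Note: measures binding of biotinylated aFGF2 protein to printed compounds on slides; z-score merges feature fluorescence and signal-to-noise across triplicate slides.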 Particulars: higher = more signal.
A short description of test [4]: small molecules captured by biotinylated probe aFGF10 – biochemical, small-molecule microarray, fluorescence 635/667, stem cell growth factor project, primary screen (AID 1071).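 Note: score merges 667 nm spot intensity and signal to noise from triplicate slides.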 The settings on record: higher = more signal.
Test [5] has as its target Neurogenic locus notch homolog protein 2 (Homo sapiens) (UniProt Q04721). Kind of test: small molecules binding Notch2 protein – biochemical, small-molecule microarray, 635 nm fluorescence, stem cell growth factors, primary screen (AID 1073). Particulars: higher = more signal.
Test [6] addresses Pro-neuregulin-1, membrane-bound isoform (Homo sapiens) (UniProt Q02297). Kind of test: small molecules binding neuregulin-1 protein – biochemical, small-molecule microarray, fluorescence 635/667, psychiatric disease protein project, primary screen (AID 1075).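 Note: score combines 667 nm spot fluorescence with signal to noise.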 Particulars: NRG1 binding, 635 nm fluorescence, higher = more signal.
Test [7] deals with Neuregulin-1 EGF-like domain. Kind of test: small molecules binding NRG1 EGF domain – biochemical, small-molecule microarray, 635 nm fluorescence, primary screen (AID 1081).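 Note: binding of the protein to compounds printed on small-molecule microarray slides.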 The settings on record: higher = more signal.
The nature of test [8]: FRG1 expression reporter modulators in myotubes – cell-based, C2C12 myotubes, firefly/Renilla luciferase, luminescence, FRG1 inhibition for FSHD, primary screen (AID 1084). The settings on record: FRG1 promoter luciferase, higher = more signal, called active from +8 up or from −8 down.
A short description of test [9]: small molecules captured by biotinylated probe aFST – biochemical, small-molecule microarray, fluorescence 635/667, stem cell growth factor project, primary screen (AID 1086).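 Note: score merges 667 nm fluorescence with signal-to-noise of each printed compound spot.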 Particulars: higher = more signal.
A short description of test [10]: binders of probe aHhip on microarray, primary screen, stem cell growth factor project, biochemical, small-molecule microarray, fluorescence 635/667 (AID 1087).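 Note: score merges spot fluorescence at 667nm with spot signal to noise ratio.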 The settings on record: higher = more signal.
Test [11] has as its system PRMT1 (protein arginine N-methyltransferase 1). The test is described as follows: small molecules binding arginine methyltransferase PRMT1 – biochemical, small-molecule microarray, 635 nm fluorescence, primary screen (AID 1088).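 Note: binding of Prmt1 protein to compounds spotted on small-molecule microarray slides.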 The settings on record: higher = more signal.
Test [12] can be described thus: growth effects on S. cerevisiae YJM789 – YJM789 clinical isolate, OD600, 24 h, basal, primary screen (AID 1089).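 Note: growth of clinical yeast isolate S. cerevisiae YJM 789 seeded 1000 cells per well; test concentration not given here.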 Particulars: higher = more signal, called active from +8 up or from −8 down.
Test [13] is described as follows: S. pombe growth modifiers, basal conditions – strain 972, OD600, 24 h, no modulator, primary screen (AID 1090).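 Note: basal condition with compound alone and no growth modifier present; test concentration not given here.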 The settings on record: S. pombe 972 growth, higher = more signal, called active from +8 up or from −8 down.
A short description of test [14]: budding yeast growth modifiers under rapamycin – strain BY4716, OD600, 96 h, primary screen (AID 1091). Note: test concentration not given here. The settings on record: S. cerevisiae BY4716 + rapamycin, higher = more signal, called active from +8 up or from −8 down.
In test [15] the target is Torsin-1A-interacting protein 2 (Homo sapiens) (UniProt Q8NFQ8). Kind of test: small molecules binding lysate-expressed LULL1 – cell lysate, human LULL1 lysate, 635/667 nm fluorescence, primary screen (AID 1092).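 Note: probe is lysate of COS7 cells overexpressing human LULL1; score merges per-feature 667 nm fluorescence with signal-to-noise.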 Particulars: small-molecule microarray, hLULL1 lysate binding, 635 nm fluorescence; higher = more signal.
The nature of test [16]: optical density change of DRC41 E. coli – strain DRC41, OD650, 24 h, E. coli filamentation project, primary screen (AID 1093).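 Note: MC1000 strain lacking acrAB efflux and sulA so SOS filamentation is blocked; test concentration not given here.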 The settings on record: E. coli DRC41 growth, higher = more signal, called active from +8 up or from −8 down.
Test [17] is described as follows: probe aLefty2 binding to arrayed compounds – biochemical, biotinylated probe, 635/667 nm fluorescence, primary screen (AID 1094).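 Note: score merges spot fluorescence near 667 nm with spot signal-to-noise ratio.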 The settings on record: small-molecule microarray, higher = more signal.
For test [18], the system named is Noggin (protein binding on small-molecule microarray). The test is described as follows: small molecules binding Noggin protein – biochemical, 635/667 nm fluorescence, primary screen (AID 1095).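 Note: score merges 667 nm feature fluorescence with signal to noise over triplicate slides.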 Particulars: 635 nm fluorescence, higher = more signal.
Test [19] addresses Neurogenic locus notch homolog protein 3 (Homo sapiens) (UniProt Q9UM47). The test is described as follows: small molecules binding NOTCH3 protein – biochemical, 635/667 nm fluorescence, primary screen (AID 1096). The settings on record: small-molecule microarray, 635 nm fluorescence, higher = more signal.
The nature of test [20]: probe aEGFR binding to arrayed compounds – biochemical, biotinylated probe, 635/667 nm fluorescence, primary screen (AID 1097).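 Note: probe is a biotinylated anti-EGFR antibody binding compounds printed on slides; score combines fluorescence near 667 nm and signal to noise of each spot.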 The settings on record: small-molecule microarray, higher = more signal.

Molecules are shown by their SMILES. Calls of active or inactive are those of the source.

Chain of Torsin-1A-interacting protein 2 (Homo sapiens) (Q8NFQ8 whole entry, looked up): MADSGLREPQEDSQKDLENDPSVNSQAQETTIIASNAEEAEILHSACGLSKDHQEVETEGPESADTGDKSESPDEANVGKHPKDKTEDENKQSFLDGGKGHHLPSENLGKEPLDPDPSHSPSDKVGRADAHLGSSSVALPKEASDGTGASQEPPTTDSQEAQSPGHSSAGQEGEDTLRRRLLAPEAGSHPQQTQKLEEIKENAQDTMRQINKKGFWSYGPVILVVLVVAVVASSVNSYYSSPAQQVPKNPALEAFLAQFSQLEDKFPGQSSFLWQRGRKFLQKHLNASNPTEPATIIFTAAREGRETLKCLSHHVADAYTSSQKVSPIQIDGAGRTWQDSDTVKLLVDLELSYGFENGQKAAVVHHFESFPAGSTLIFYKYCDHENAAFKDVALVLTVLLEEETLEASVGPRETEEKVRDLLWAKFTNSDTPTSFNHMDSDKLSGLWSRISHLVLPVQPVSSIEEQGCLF
Chain of Neurogenic locus notch homolog protein 2 (Homo sapiens) (Q04721 whole entry, looked up, canonical isoform): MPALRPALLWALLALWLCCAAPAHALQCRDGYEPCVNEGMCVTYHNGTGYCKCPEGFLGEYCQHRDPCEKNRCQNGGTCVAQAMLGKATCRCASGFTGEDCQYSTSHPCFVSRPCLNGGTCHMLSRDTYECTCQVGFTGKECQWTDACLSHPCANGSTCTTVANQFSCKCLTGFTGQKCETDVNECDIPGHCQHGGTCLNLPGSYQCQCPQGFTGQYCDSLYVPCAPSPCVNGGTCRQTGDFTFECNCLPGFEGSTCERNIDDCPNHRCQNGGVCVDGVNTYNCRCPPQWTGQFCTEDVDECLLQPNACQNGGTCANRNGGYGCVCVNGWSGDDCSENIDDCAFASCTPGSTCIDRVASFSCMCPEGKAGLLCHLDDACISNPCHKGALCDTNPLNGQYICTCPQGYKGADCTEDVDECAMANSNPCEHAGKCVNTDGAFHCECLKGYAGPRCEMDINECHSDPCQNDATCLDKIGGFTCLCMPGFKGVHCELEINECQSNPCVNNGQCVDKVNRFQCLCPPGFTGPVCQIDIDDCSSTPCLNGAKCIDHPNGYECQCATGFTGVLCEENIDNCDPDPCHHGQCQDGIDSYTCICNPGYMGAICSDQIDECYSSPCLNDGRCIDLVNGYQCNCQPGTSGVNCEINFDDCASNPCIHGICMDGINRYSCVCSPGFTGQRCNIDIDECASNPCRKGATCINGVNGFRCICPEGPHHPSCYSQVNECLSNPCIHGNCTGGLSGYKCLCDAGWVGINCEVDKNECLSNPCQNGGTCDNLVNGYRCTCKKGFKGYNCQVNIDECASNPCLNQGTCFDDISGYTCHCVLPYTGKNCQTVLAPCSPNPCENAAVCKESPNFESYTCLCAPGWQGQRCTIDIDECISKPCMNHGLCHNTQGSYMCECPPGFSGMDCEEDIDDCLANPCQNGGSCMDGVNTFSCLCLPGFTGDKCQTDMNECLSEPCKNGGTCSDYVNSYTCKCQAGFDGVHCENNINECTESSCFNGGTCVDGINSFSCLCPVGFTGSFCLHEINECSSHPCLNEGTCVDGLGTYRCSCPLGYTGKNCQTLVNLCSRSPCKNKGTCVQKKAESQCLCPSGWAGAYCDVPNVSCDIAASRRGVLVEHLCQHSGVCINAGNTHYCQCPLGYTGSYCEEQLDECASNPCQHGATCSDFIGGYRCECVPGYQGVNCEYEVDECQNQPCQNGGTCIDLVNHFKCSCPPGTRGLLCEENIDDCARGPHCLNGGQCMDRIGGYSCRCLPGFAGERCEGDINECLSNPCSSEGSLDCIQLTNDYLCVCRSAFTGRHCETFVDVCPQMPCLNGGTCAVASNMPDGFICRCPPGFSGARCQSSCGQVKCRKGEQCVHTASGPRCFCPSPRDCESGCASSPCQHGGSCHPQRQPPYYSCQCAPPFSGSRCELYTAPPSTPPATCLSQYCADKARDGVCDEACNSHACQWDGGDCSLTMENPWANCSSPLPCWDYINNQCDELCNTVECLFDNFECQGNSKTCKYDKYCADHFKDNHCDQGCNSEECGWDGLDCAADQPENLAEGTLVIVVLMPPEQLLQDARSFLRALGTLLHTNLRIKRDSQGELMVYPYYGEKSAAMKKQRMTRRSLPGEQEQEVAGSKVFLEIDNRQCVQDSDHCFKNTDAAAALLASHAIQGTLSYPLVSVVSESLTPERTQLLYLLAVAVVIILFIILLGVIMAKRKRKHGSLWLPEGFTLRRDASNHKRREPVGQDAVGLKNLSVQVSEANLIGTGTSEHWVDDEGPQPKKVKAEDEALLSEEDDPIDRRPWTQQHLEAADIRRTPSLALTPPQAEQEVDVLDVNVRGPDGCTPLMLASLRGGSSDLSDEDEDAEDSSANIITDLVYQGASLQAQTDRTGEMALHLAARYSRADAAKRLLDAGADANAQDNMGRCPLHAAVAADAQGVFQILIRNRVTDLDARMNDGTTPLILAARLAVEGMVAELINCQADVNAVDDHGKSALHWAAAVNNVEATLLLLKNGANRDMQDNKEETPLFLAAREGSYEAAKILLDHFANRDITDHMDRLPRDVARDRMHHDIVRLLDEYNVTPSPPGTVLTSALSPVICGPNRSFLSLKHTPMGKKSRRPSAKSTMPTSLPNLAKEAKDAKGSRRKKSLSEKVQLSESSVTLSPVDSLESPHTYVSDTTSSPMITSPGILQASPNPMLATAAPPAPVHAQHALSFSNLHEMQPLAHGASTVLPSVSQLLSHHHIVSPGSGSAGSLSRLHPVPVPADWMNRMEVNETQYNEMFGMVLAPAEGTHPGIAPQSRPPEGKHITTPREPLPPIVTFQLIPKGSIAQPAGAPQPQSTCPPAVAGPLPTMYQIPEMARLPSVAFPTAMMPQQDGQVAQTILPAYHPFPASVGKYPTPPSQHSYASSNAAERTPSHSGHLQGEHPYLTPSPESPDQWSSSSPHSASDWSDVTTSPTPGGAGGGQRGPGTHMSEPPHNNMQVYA
Chain of Pro-neuregulin-1, membrane-bound isoform (Homo sapiens) (Q02297 whole entry, looked up, the tested form may be a part, canonical isoform): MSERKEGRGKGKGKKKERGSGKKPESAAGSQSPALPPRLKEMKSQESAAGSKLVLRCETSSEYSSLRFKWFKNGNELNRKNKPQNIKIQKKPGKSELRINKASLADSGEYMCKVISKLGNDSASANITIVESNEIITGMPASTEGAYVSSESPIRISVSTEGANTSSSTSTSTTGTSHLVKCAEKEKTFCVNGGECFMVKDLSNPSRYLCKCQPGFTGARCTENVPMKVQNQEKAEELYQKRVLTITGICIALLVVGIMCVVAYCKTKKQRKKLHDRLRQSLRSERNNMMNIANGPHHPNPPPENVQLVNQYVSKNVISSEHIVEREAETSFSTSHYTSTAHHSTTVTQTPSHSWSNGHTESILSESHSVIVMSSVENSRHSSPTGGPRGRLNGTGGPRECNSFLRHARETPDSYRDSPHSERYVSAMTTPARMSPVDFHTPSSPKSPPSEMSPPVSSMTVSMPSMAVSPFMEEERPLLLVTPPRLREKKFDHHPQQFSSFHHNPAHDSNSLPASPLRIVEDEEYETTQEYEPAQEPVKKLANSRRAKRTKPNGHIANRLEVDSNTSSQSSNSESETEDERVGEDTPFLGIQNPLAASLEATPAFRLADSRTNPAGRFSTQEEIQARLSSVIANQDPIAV

Consider `C[C@H]1CC[C@H]2C(=O)OC(COc3ccc(C(C)(C)C)cc3)CN2[C@@H]1c1ccc(Br)cc1` (stereo not given in full), for which the composite z-score was -0.373 in [1]; -0.52 in [2]; -0.169 in test [3]; 0.62 in test [4]; -0.123 in test [5]; 0.449 in [6]. Moreover, the composite z-score in test [7] is 1.05; in test [9], -0.0895; in test [10] it was -0.0618; in test [11], 1.02; in test [15], 1.25; in test [17] it was -0.139. Also, the composite z-score in test [18] is 0.756; in test [19] it was 0.165; in [20], -0.175. In addition, the z-score in test [8] is 0.458 (inactive); in test [12] it was -0.498 (inactive); in test [13] it was -17.9 (active); in test [14], -1.73 (inactive); in test [16], 1.24 (inactive).

As to `O=C1[C@H]2[C@H]3[C@H](O)[C@H](O)CC(=NOCc4ccccc4)[C@H]3CC[C@H]2C(=O)N1C1CCCCC1`, the composite z-score in test [1] was -0.483; in test [2], 0.357; in test [3], -0.0934; in [4], 0.412; in test [5], 0.691; in [6], 0.195. Besides, the composite z-score is 1.03 in test [7]; 0.404 in test [9]; -0.0645 in test [10]; 0.542 in test [11]; 1.23 in test [15]; -0.162 in test [17]. Besides, the composite z-score in test [18] was 0.423; in [19], 1.14; in [20], -0.0691. Besides, the z-score in test [8] is 0.111 (inactive); in test [12], -0.577 (inactive); in test [13], -0.355 (inactive); in [14], -0.858 (inactive); in test [16], 0.119 (inactive).

Consider `COC(=O)[C@H](C)NC(=O)CCC1CC(OC(=O)NCc2cccc3ccccc23)CC2(CCCC(COC(=O)NCc3ccccc3)O2)O1` (stereo not given in full), for which the composite z-score in [1] was -0.425; in [2] it was -0.261; in test [3], 0.026; in test [4], 0.329; in test [5], 1.39; in [6], 0.853. For the same molecule, the composite z-score in test [7] is 0.78; in [9], 0.2; in [10] it was -0.374; in [11], 1.29; in test [15], 1.97; in test [17], -0.0638. In addition, the results for the composite z-score in test [18], in test [19] and in test [20] were 0.478, 1.09 and 0.12, respectively. Also, the z-score in [8] was 2.13 (inactive); in test [12], -0.68 (inactive); in [13], 0.507 (inactive); in [14], -0.936 (inactive); in test [16], -0.351 (inactive).

`O=C1[C@H]2[C@H]3[C@H](O)[C@H](O)CC(=NO[C@@H]4O[C@H](CO)[C@@H](O)[C@H](O)[C@H]4O)[C@@H]3CC[C@H]2C(=O)N1C1CCCCC1`: the composite z-score in test [1] is -0.599; in [2], -0.0085; in [3] it was -0.0924; in test [4] it was 0.233; in test [5] it was 0.598; in test [6], 0.132. Further, the composite z-score was 0.0698 in test [7]; 0.296 in [9]; -0.0645 in test [10]; 0.112 in [11]; 0.301 in test [15]; -0.174 in test [17]. In addition, the composite z-score in test [18] was 0.662; in test [19] it was 0.749; in [20], -0.111. The z-score in test [8] was -0.637 (inactive); in test [12], 0.0081 (inactive); in test [13], -0.159 (inactive); in test [14] it was -0.291 (inactive); in [16] it was -0.166 (inactive).

Consider `CCOC(=O)[C@H](Cc1ccccc1)NC(=O)CCC1CC(OC(=O)NCCc2ccc(F)cc2)CC2(CCCC(COC(=O)NCCC(C)C)O2)O1` (stereo not given in full), for which the composite z-score in test [1] is -0.397; in [2], 0.813; in test [3] it was -0.0296; in test [4], -0.409; in test [5], 1.28; in [6], 0.539. Also, the composite z-score was 1.02 in test [7]; 0.296 in test [9]; -0.201 in [10]; 1.56 in test [11]; 2.32 in test [15]; -0.145 in test [17]. Also, the composite z-score in test [18] was 1.24; in test [19], 1.07; in [20], -0.0424. For the same molecule, the z-score is -0.214 (inactive) in test [8]; 0.91 (inactive) in test [12]; 0.902 (inactive) in [13]; 0.783 (inactive) in [14]; 0.087 (inactive) in test [16].
